Rows were chosen to be rich in hits. Some 3.3% of all compounds tested hit in one or more screens of this group.
Vaccinia mCherry: qHTS for Stage-Specific Inhibitors of Vaccinia Orthopoxvirus: mCherry Reporter Primary qHTS; Potency, µM (highest dose often 36.5 µM), for the others: top-dose activity change, negative = inhibition, most hits filed as inhibitors; AID 720579, 2013; Vaccinia virus mCherry reporter infection, fluorescence; hit rate 0.63% among 310,000; calls by dose curve; tested in A549 cells; further: nearly all actives have a fitted effect of over 35% in size
Vaccinia Venus: qHTS for Stage-Specific Inhibitors of Vaccinia Orthopoxvirus: Venus Reporter Primary qHTS; Vaccinia virus Venus reporter expression, fluorescence; Potency, µM (series often up to 36.5 µM), without a hit: top-dose activity change, negative = inhibition, usual class: inhibitors; hit rate 0.46% among 330,000; calls by dose curve; tested in A549 cells; further: nearly all actives have a fitted effect of over 30% in size
HCV inhibitor: qHTS Assay for Inhibitors of Hepatitis C Virus (HCV). Huh7.5.1 HCVcc-Cre infection, luciferase reporter, 44 h. Potency, µM (series often up to 41.8 µM), for inactives: at the top dose activity change, negative = inhibition, usual class: inhibitors. hit rate 3.4% among 340,000; active means well fitted inhibition curve with a large enough effect; inconclusive means small, poorly fitted or top-dose-only effect, or another doubt; inactive means no such curve, though single readings can be large or run the other way
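Antiviral activity was scored by luciferase reporter output from cells infected with HCVcc-Cre (~0.5 moi) in presence of compound, 44 h infection period, cells seeded 1,000/well 4 h prior.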
An asterisk follows results filed as active; i = inactive; ? = inconclusive; nt = no result shown; [ ] = dose if it differs, or a comment. On the % scale 0 is the no-effect control and ±100 the full control effect; potency means the concentration at half of the fitted maximal effect.

SMILES | Vaccinia mCherry | Vaccinia Venus | HCV inhibitor
Cc1sc2ncnc(N3CCC(C(=O)N(C)CC(=O)Nc4ccc(Cl)c(C(F)(F)F)c4)CC3)c2c1C | 10µM* | ? | 8.91µM*
O=C(CSc1nnc(Cn2nnc3ccccc32)o1)Nc1cccc(Cl)c1 | -13.6% | -9.8% | 16.8%
Cc1ccccc1CNC(=O)Cn1c(=O)c2cccn2c2cccnc21 | 0.7% | -2.2% | nt
S=C(NCCCN1CCOCC1)NN=C1c2ccccc2-c2ccccc21 | -8.3% | -18.7% | nt
COc1ccc(C(=O)Nc2ccc(N3CCCCCC3)cc2)cc1S(=O)(=O)N1CCOCC1 | nt | nt | 8.91µM*
Nc1nonc1-n1nnc(C(=O)N/N=C/c2cccnc2)c1CSC1=NCCS1 | ? | -15.3% | 5.2%
CCN(C(=O)COC(=O)c1cccc(S(=O)(=O)N(C)C)c1)c1c(N)n(Cc2ccccc2)c(=O)[nH]c1=O | nt | nt | -0.8%
COc1cc(CNc2nc(C)c(-c3ccn(CC4CCCN(C)C4)n3)s2)ccc1F (stereo not drawn) | -13.1% | -5.9% | nt
CCc1cccc2c(C(=O)CN3C(=O)NC4(CCCCC4)C3=O)c[nH]c12 | ? | -26.4% | ?
CN(C)C(=O)c1ccc(-n2nc(C(F)(F)F)c3c2CCCC3)cc1 | nt | -26.2% | 10µM*
COc1ccc(CNC(=O)c2ccc(-c3ccccc3)cc2)cc1 | -14.6%[1.46 µM] | -8.0% | -22.7%
COc1ccccc1N1CCN(c2nc(CNC(=O)C3CC34CCCC4)nc3ccccc23)CC1 (stereo not drawn) | -15.1% | -3.3% | nt
O=S(=O)(NCc1nnc2n1CCN(Cc1ccccc1Cl)CC2)c1ccccc1 | i | -9.7% | nt
CN1CCN(C2=C(NS(=O)(=O)c3cccs3)C(=O)c3ccccc3C2=O)CC1 | 17.8µM* | 10µM* | 11.2µM*
COc1ccc(C(=O)CSc2nnc(CNc3ccc(C)cc3C)n2Cc2ccco2)cc1 | nt | nt | 6.31µM*
Cc1cc(C)c(/C=C/c2onc(C)c2S(=O)(=O)N2CCC(C(=O)Nc3ccc(Cl)c(C(F)(F)F)c3)CC2)c(C)c1 | -17.3%[7.34 µM] | -12.5%[7.34 µM] | nt
CCc1ccccc1NC(=O)NC1CC2CCC(C1)N2Cc1cccs1 (stereo not drawn) | i | -11.5% | -19.3%
CC(C)c1ccc(NC(=O)c2cc(S(=O)(=O)NC3CCCCC3)ccc2F)cc1 | -23.5% | -28.6% | nt
Cc1ccccc1C(=O)NCCNC(=O)c1cnccn1 | i | -1.9% | 3.3%
CCOC(=O)c1c(-c2ccccc2)[nH]c2ccc(O)cc12 | nt | ? | 11.2µM*
Brc1ccc(NCc2cccc3ccccc23)nc1 | nt | nt | -27.6%
O=C(Nc1cc2c(cc1[N+](=O)[O-])OCCO2)c1cccnc1 | -7.3% | 0.1% | 2.8%
O=C(Cn1cc(C(=O)c2ccco2)c2ccccc21)Nc1ccccc1Cl | -21.3% | -26.7% | nt
CCc1nnc(N/N=C/c2c(C)[nH]c3ccccc23)n1N | ? | ? | -8.6%
O=C(Nc1cccc(NC(=O)c2ccc([N+](=O)[O-])o2)c1)c1ccco1 | 12.6µM* | ? | ?
SMILES | Vaccinia mCherry | Vaccinia Venus | HCV inhibitor
COc1ccc(CN([C@H](C)CO)S(=O)(=O)N(Cc2ccccc2)[C@H](CO)C(C)C)cc1 | i | -24.4% | ?
O=S(=O)(Nc1ccc(C(O)(C(F)(F)F)C(F)(F)F)cc1)c1cccc2cccnc12 | 14.1% | -7.1% | nt
CC(=O)c1ccc(N2CCN(C(=O)Nc3ccc(C(C)C)cc3)CC2)cc1 | ? | -27.9% | 3.16µM*
O=S(=O)(c1ccc(-c2cnc(C3CC3)o2)cc1)N1CCN(c2ccc(F)cc2)CC1 | ? | -20.1% | nt
Cc1ccc(C(=O)NCCc2nnc3n2CCN(Cc2cc(C)cc(C)c2)CC3)cc1 | -14.1% | -10.0% | nt
CCOC(=O)c1c(C)[nH]c(-c2csc(N)n2)c1C | ? | -24.0% | ?
Cc1cc(NC(=O)CCS(=O)(=O)c2nc(-c3ccccc3)cc(C(F)(F)F)n2)no1 | nt | ? | 10µM*
COc1ccc(CN2C(=O)Cc3c2nc(N)c2c(N)nc(N4CCCCC4)c(C#N)c32)cc1 | nt | nt | -14.4%
Cc1cnc(C(=O)OC(C)C(=O)Nc2ccccc2-c2ccccc2)cn1 (stereo not drawn) | -13.7% | -14.0% | 7.9%[8.37 µM]
CCOc1ccc(NS(=O)(=O)c2ccc(NC(=S)NC(=O)CC(C)C)cc2)cc1 | nt | ? | 11.2µM*
COCc1c(C(=O)OC/C(O)=C(\C#N)c2nc3ccccc3[nH]2)oc2ccccc12 | -0.1% | 4.9% | 5.3%
N#Cc1c(N2CCCC(O)C2)nc(N)c2c(N)nc3c(c12)CC(=O)N3C12CC3CC(CC(C3)C1)C2 (stereo not drawn) | nt | nt | 3.98µM*
Cn1c(N)c(C(=O)CSc2nn(-c3ccccc3)c(=S)s2)c(=O)n(C)c1=O | ? | -8.2% | 10µM*
OC(C1=CC(=Cc2ccncc2)c2ccccc21)c1ccncc1 (stereo not drawn) | -24.5% | -14.3% | 11.2µM*
CCN(CC(=O)Nc1cccc(S(=O)(=O)N(C)c2ccccc2)c1)Cc1cccs1 | ? | -19.9% | 35.5µM*
COc1cc(SC)ccc1C(=O)NCCNC(=O)c1nonc1N | 6.4% | -18.5% | 6.4%
O=C(NCCc1ccccn1)C1CC12CCN(C(=O)c1cccc(C(F)(F)F)c1)CC2 (stereo not drawn) | -12.3% | -5.1% | nt
CCc1ccc(S(=O)(=O)Nc2c(C)n(C)n(-c3ccccc3)c2=O)cc1 | i | -3.5% | -3.6%
COc1ccc(-c2ccc3c(c2)[C@@H]2C[C@H](N(C)C(=O)Nc4ccccc4)[C@H]([C@H](C)O)C(=O)N2CC3)cc1 | ? | ? | 2µM*
O=C(Nc1ccc2nc(-c3cccs3)[nH]c2c1)c1cccs1 | -6.3% | 6.5% | 12.6µM*
COc1ccc(C=CC(=O)c2ccc(OCc3ccccc3)c(OC)c2)cc1OC | 28.2µM* | 11.2µM* | nt
CCOC(=O)c1c2n(c3c(NCc4ccccc4)ncnc13)CCCC2 | nt | -9.1% | 5.01µM*
COc1ccc(Cl)c2sc(N(Cc3cccnc3)C(C)=O)nc12 | i | -13.3% | 12.6µM*
c1ccc2c(Nc3nc(-c4ccncc4)nc4ccccc34)cccc2c1 | -18.9% | -27.8% | ?
COc1ccc(-c2cc(C)no2)cc1S(=O)(=O)N1CCN(c2ccccc2F)CC1 | i | ? | 7.08µM*
SMILES | Vaccinia mCherry | Vaccinia Venus | HCV inhibitor
COC(=O)c1cc(=O)n(CCc2ccc(OC)c(OC)c2)c(=Nc2ccc(F)c(Cl)c2)s1 | -2.8% | -20.0% | ?
COc1ccc(S(=O)(=O)N2CCCCCC2)cc1NC(=O)Cc1n[nH]c(=O)c2ccccc12 | -11.0% | -5.3% | 8.9%
Cc1ccc(NCc2nnc(SCc3ccc(C#N)cc3)n2Cc2ccco2)c(C)c1 | -23.4% | -19.1% | -29.6%
CCc1c(C)c2ccc(O)c(CN3CCN(c4ccc(OC)cc4)CC3)c2oc1=O | -28.7% | -17.9% | nt
Clc1ccc(C2=NN(c3ccccc3)C(c3ccco3)C2)cc1 (stereo not drawn) | -6.2% | -7.3% | -6.4%
Cc1ccc2nc(-c3ccc(Cl)cc3)cc(C(=O)OCC(=O)c3ccccc3)c2c1 | 2.6% | 8.9% | nt
CCc1nnc(NC(=O)c2ccc3c(=O)n4c(nc3c2)CCCCC4)s1 | i | 1.9% | ?
CN(C)CCNC(=O)c1ccccc1 | nt | nt | 5.7%
O=S(=O)(c1ccc2ccccc2c1)N1CCN(C2CCN(Cc3ccccc3)CC2)CC1 | nt | nt | 22.4µM*
